RE007 growth inh – less growth of the S. pombe RE007 Vpr strain; S. pombe RE007 Vpr strain, BacTiter-Glo ATP luminescence, 24 h; Potency, µM (titrated, usually from 92.2 µM), without a hit: at the top dose activity change, negative = less growth, actives largely listed as inhibitors; hit rate 0.21% among 360,000; AID 651644; active = well fitted falling curve with a large enough effect; inconclusive = small, poorly fitted or top-dose-only effect; inactive = no such curve, though single readings can be large or run the other way; also: % is scaled to controls: 0 for no effect and ±100 for the full control effect; nearly all actives have a fitted effect of over 50% in size
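Fission yeast strain RE007, carrying one chromosomally integrated HIV-1 vpr copy, was seeded at OD 0.01 in PMG+AL medium with 23 nL pinned compound. After 24 h at 30 °C and 99% humidity, viability was read by BacTiter-Glo luminescence.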
Giardia FBPA inh – Giardia lamblia aldolase inhibition; Potency, µM (top dose mostly 59.6 µM), for the others: at the top dose activity, negative = inhibition, usual class: inhibitors; hit rate 0.71% among 290,000; A8B2U2; purified Giardia FBPA; AID 2451; also: % is scaled to controls: 0 for no effect and ±100 for the full control effect; nearly all actives have a fitted effect of over 55% in size
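Giardia FBPA (40 nM reagent) was preincubated 10 min at RT with compound (up to 57.5 uM final), then substrate plus GAPDH/TPI/NAD/arsenate coupling system with diaphorase/resazurin was added; resorufin fluorescence (525/598 nm) was read after 20 min.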
Sm TGR block – S. mansoni TGR enzyme inhibition; Q962Y6; purified TGR, DTNB reduction, TNB absorbance 405 nm; Potency, µM (doses to about 114 µM), inactives show at the highest dose activity change, negative = inhibition, hits mostly inhibitors; hit rate 3% among 360,000; AID 485364; also: % is scaled to controls: 0 for no effect and ±100 for the full control effect; nearly all actives have a fitted effect of over 60% in size
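Kinetic colorimetric format: TGR-catalysed, NADPH-driven DTNB reduction monitored via TNB absorbance. Enzyme dispensed at 20 nM; compound exposure 15 min at room temperature before reaction start.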
LmPK inhibitor – inhibitors of Leishmania mexicana pyruvate kinase; purified LmPK, Kinase-Glo ATP luminescence, 1 h; Potency, µM (doses to about 57.5 µM), without a hit: at the top dose activity change, negative = inhibition, actives largely listed as inhibitors; hit rate 0.37% among 290,000; AID 1721; also: % is scaled to controls: 0 for no effect and ±100 for the full control effect
Target sequence (Q27686 whole entry, looked up): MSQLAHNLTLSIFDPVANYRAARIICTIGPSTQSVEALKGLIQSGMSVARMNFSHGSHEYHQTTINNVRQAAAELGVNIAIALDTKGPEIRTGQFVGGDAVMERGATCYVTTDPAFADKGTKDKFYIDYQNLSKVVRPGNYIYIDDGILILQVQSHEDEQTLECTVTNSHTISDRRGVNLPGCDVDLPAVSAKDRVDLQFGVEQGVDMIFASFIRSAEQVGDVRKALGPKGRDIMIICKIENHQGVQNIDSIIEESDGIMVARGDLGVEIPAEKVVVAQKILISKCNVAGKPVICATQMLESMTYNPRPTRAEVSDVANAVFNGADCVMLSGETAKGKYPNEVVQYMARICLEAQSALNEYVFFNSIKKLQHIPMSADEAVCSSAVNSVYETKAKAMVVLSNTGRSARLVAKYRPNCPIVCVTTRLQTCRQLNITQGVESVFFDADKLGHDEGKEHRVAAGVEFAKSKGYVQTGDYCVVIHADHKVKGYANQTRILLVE
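Purified LmPK (0.1 nM) with 0.5 mM PEP and 0.1 mM ADP in imidazole buffer pH 7.2 with MgCl2/KCl, 1 h at room temperature. ATP formed was read by luciferase luminescence and normalized to no-enzyme and uninhibited controls.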
Tb PYK inh – T. brucei pyruvate kinase inhibition. Potency, µM (series often up to 76.8 µM), for inactives: at the top dose activity, negative = inhibition, hits mostly inhibitors. TbPYK enzyme, Kinase-Glo Plus ATP luminescence, 45 min. hit rate 0.12% among 410,000. Q57TT1; also: % is scaled to controls: 0 for no effect and ±100 for the full control effect; nearly all actives have a fitted effect of over 50% in size
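In this concentration-response screen, enzyme-free wells defined baseline while DMSO plates tracked drift. Each reaction combined TbPYK, substrate, compound and 130 uM ADP for 45 min at room temperature. Kinase-Glo Plus luminescence gave the signal.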
NS1 inh – inhibitors of influenza NS1 protein function; Potency, µM (highest dose often 46.1 µM), without a hit: top-dose activity, positive = more growth; hit rate 0.4% among 270,000; calls by dose curve; also: actives are rising curves; nearly all actives have a fitted effect of over 50% in size
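Read-out: OD600 growth recovery of NS1-expressing budding yeast. Cells grown overnight at 30C in -URA glucose medium, washed, resuspended and diluted 1:100 in 2% galactose assay medium, pH 6.0. Same strain lacking NS1 served as positive control.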
An asterisk follows results filed as active; ? = inconclusive; nt = no result given; ! = not active in a repeat; [ ] = dose if it differs, or a comment. Hits are enriched below; roughly 3.5% of the tested compounds scored in any of these assays. Unless noted, calls follow the shape of the dose curve; as a rule, active = well fitted curve in the direction sought with a large enough effect; inconclusive = small, poorly fitted or top-dose-only effect, or another doubt; inactive = no such curve, though single readings can be large; an effect the other way counts as inactive or inconclusive. Potency is read from the fitted curve at half-maximal effect.

SMILES | RE007 growth inh | Giardia FBPA inh | Sm TGR block | LmPK inhibitor | Tb PYK inh | NS1 inh
CCOc1ccc(C(=O)CC(NCc2cccs2)C(=O)O)cc1 (stereo not given) | ? | -4% | 6.3µM* | -2% | -19% | -6%
Cc1ccc(S(=O)(=O)N2CCCc3cc(NS(=O)(=O)c4ccc(F)c(C)c4)ccc32)cc1 | nt | nt | 5% | nt | 1% | nt
Cc1cc(Br)ccc1NC(=O)c1cc2c(s1)-c1ccccc1SC2 | nt | nt | 1% | nt | 1% | nt
Cc1nc2c(=O)n(C)c(=O)n(C)c2nc1Cl | -24% | 14% | 6.3µM* | -3% | 3% | -42%
CCC1CC=CC2C1C(=O)N(Cc1ccccc1)C2c1ccoc1 (stereo not given) | nt | -15% | nt | nt | nt | nt
O=C(NCCN1CCCC1)c1ccc(Cn2c(=S)[nH]c3ccc(Br)cc3c2=O)cc1 | -20% | 10% | -7% | -7% | -25% | nt
CCOC(=O)N1CCN(C(=O)CSCC(=O)N=c2sc3cc(OC)ccc3n2C)CC1 | -5% | nt | nt | nt | -5% | -2%
COc1ccc2nc3oc(C(=O)NCc4ccccc4OC)cc3cc2c1 | nt | nt | 8% | nt | ? | nt
CCCN1C(C(=O)c2ccccc2)=C(OC(=O)COc2ccc(C)cc2)c2ccccc2S1(=O)=O | nt | nt | 10µM* | nt | 1% | nt
Cc1ccc(SC(CC(=O)c2ccc(C)cc2)C(=O)O)cc1 (stereo not given) | -9% | 4% | 13µM* | -2% | -18% | -99%
O=C(/C=C/c1ccco1)c1ccccc1O | -21% | -7% | 32µM* | ? | 1% | 4%
COC(=O)C1[C@@H](OC)C(OC(=O)COc2ccc(OC)cc2)C[C@@H]2CN3CCc4c([nH]c5cc(OC)ccc45)[C@H]3C[C@H]12 (stereo not given in full) | nt | nt | nt | nt | 3% | nt
CCN1CCN(C(c2ccc(C)cc2)c2sc3nc(-c4ccco4)nn3c2O)CC1 (stereo not given) | nt | nt | 12% | nt | 4% | nt
COc1ccc(-n2c(C)cc(C(=O)CN3C(=O)c4ccccc4C3=O)c2C)cc1 | 22% | -6% | 5% | 4% | 4% | -5%
COc1cccc(-n2cnnc2SC(C)C(=O)NC2CCCC2)c1 (stereo not given) | 1% | nt | 50µM* | nt | -13% | nt
CCOC(=O)Cc1csc(NC(=O)CS(=O)(=O)Cc2ccccc2)n1 | 0% | 0% | -1% | 0% | 3% | 1%
O=c1cc(-c2ccccc2F)oc2ccccc12 | 63µM* | 1% | 1% | 1% | 2% | -7%
CC(C)COc1ccc(C(=O)OCCN2CCCCC2)cc1 | -15% | -5% | 5% | 2% | 4% | 8%
COc1ccc(CCNC(=O)c2cc(-c3ccc(C)c(C)c3)nc3ccccc23)cc1OC | nt | nt | -2% | nt | -9% | nt
Cc1ccc(C)c(Nc2nn3c(=O)c4ccc(C(=O)N(C)Cc5ccccc5)cc4nc3s2)c1 | nt | nt | -15% | nt | 0% | nt
CCN1CCOC(=O)C1CC(=O)Nc1ccc(C(C)=O)cc1 (stereo not given) | nt | nt | 22µM* | nt | -1% | nt
C/C(=N\NC(=O)c1ccccc1O)c1cccs1 | -25% | -17% | 3% | 14µM* | -26% | -19%
O=C(Nc1nnc(-c2ccco2)s1)C1CC1 | 0% | 5% | 45µM* | -4% | -11% | -8%
CSc1ccc(CN(C)CC(=O)Nc2c(F)cccc2F)cc1 | -3% | 20µM* | 12% | 1% | -7% | nt
O=C1CC(Sc2nnnn2C2CCCCC2)C(=O)N1c1ccccc1 (stereo not given) | ? | 6% | 3.2µM* | 6% | -12% | -46%
SMILES | RE007 growth inh | Giardia FBPA inh | Sm TGR block | LmPK inhibitor | Tb PYK inh | NS1 inh
O=C(C#Cc1ccccc1)c1cccc([N+](=O)[O-])c1 | ? | 0% | 0.25µM* | -6% | -17% | -129%
CCOC(=O)N1C(=O)[C@](c2ccc(Cl)cc2)(C(C)C)N1C(=O)OCC | -2% | -5% | 18µM* | -4% | -12% | -65%
COc1ccc(Cl)cc1NC(=O)Cn1cc(C(=O)c2ccncc2)c(=O)c2cc(C)ccc21 | nt | nt | 0% | nt | -6% | nt
Cc1cccc(NC(=O)CCn2cnnn2)c1 | -2% | 1% | 89µM*! | 6% | 1% | nt
COc1cc(CN2CCCC(C(=O)c3ccc4c5c(cccc35)CC4)C2)cc(OC)c1O (stereo not given) | -12% | 7.9µM* | 14µM* | 0% | -18% | 2%
COc1ccc(NC(=O)c2cnn(-c3ccc(C)c(C)c3)c2C2CCNCC2)cc1OC | nt | nt | 45µM* | nt | -13% | nt
CCC(C(=O)Nc1cc(OC)ccc1OC)n1c(C)c2cnn(-c3ccccc3)c(=O)c2c1C (stereo not given) | nt | nt | -15% | nt | 2% | nt
COC(=O)Sc1nnc(-c2ccc(Br)cc2)o1 | nt | 5% | 45µM* | -12% | nt | -246%
CCOC(=O)C(=O)C1=C(N2CCOCC2)/C(=C\c2ccc(F)cc2)CC1 | -12% | -9% | 28µM* | 2% | 1% | -12%
CCOc1ccc(C2C(C(=O)c3ccc(C)o3)=C(O)C(=O)N2c2nc(C)c(C(=O)OC)s2)cc1 (stereo not given) | -13% | -23% | 45µM* | 5% | 0% | 16%
CCOC(=O)C1(CCOc2ccccc2)CCN(Cc2ccc(O)c(OCC)c2)CC1 | -15% | 8% | 45µM* | 11% | 4% | 1%
COC(=O)c1ccc(CS(=O)(=O)c2ccc(F)cc2)o1 | 2% | -5% | 22µM* | 6% | -1% | 2%
CC(=O)Nc1ccc(NC(=O)CSc2cn(CC(=O)N(C(C)C)C(C)C)c3ccccc23)cc1 | nt | nt | -8% | nt | 0% | nt
CCOc1ccc(/C=C/C(=O)Nc2ccc3nc(N(CC)CC)cc(C)c3c2)cc1OC | nt | nt | 8% | nt | 3% | nt
Cc1ccc(C)c(S(=O)(=O)/N=C2\C=C(NS(=O)(=O)c3ccccc3)C(=O)c3ccccc32)c1 | -8% | nt | ? | -4% | -1% | -2%
COc1ccc(-c2nc(CSCC(=O)NCCc3ccc(OC)c(OC)c3)c(C)o2)cc1 | nt | nt | -3% | nt | 5% | nt
O=C1c2ccccc2NC(c2cccc(O)c2)N1Cc1ccco1 (stereo not given) | -22% | 6% | 32µM* | 12% | -5% | 3%
COc1cccc(N2CC(O)=C(c3nc4ccccc4s3)C2=N)c1 | -10% | -6% | 1%[57.1 µM] | -6% | 4% | -3%
COc1ccc2c(c1)OCC1=C2CCC2(C)C(=O)CC=C12 (stereo not given) | nt | ? | 20µM* | -9% | nt | -8%
O=C(O)c1ccc(S(=O)(=O)/N=C2\C=C(Nc3ccccc3F)C(=O)c3ccccc32)cc1 | ? | ? | 45µM* | -13% | 0% | -33%
CC(=O)Nc1c([N+](=O)[O-])cc2[nH]c(=O)[nH]c2c1[N+](=O)[O-] | 25% | -30% | 50µM* | -1% | -4% | nt
CCc1cc2cc(C)cc(C)c2[nH]c1=S | 33% | -7% | -6% | ? | 11µM* | nt
CCC(C)NC(=O)Cn1ccc2cc(S(=O)(=O)N3CCCCC3)ccc21 (stereo not given) | nt | nt | 17% | nt | 0% | nt

Screens (PubChem)
